# Several values for one entry are separate records, joined by “and”; a condition that tells them apart may be missing. Equal entries are not always repeated. Compounds without any hit were thinned out: in the full panel of roughly 83,000, 20% have a hit.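 Note: values are percent growth. 100 is the growth of untreated cells, values between 100 and 0 indicate rising inhibition; between -100 and 0 indicates cell death.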 Activity calls are given as the source filed them. How the source made its calls: active means growth percent below 10; inactive means the rest.
# What was measured:
# Test in all cases: NCI-60 one-dose screen, 48 h (100 = growth as untreated, 0 = no growth, -100 = all killed)
# HCT-15 colon = system: HCT-15 colon
# HT29 colon = system: HT29 colon
# SNB-75 CNS = system: SNB-75 CNS
# U251 CNS = system: U251 CNS
# PC-3 prostate = system: PC-3 prostate
# SK-MEL-5 melanoma = system: SK-MEL-5 melanoma
# UACC-62 melanoma = system: UACC-62 melanoma
# SK-MEL-28 melanoma = system: SK-MEL-28 melanoma
# SK-MEL-2 melanoma = system: SK-MEL-2 melanoma
# SN12C renal = system: SN12C renal
# UO-31 renal = system: UO-31 renal
# TK-10 renal = system: TK-10 renal
# CAKI-1 renal = system: CAKI-1 renal
# A498 renal = system: A498 renal
# CCRF-CEM leukemia = system: CCRF-CEM leukemia
# MOLT-4 leukemia = system: MOLT-4 leukemia
# LOX IMVI melanoma = system: LOX IMVI melanoma
# ACHN renal = system: ACHN renal
# SNB-19 CNS = details: 10 µM unless noted
# EKVX NSCLC = details: 10 µM unless noted
smiles,measurement,setting,value
CC1(C)OB(c2ccc(Cn3cc(F)c(=O)[nH]c3=O)cc2)OC1(C)C,growth,HCT-15 colon; 10 µM,101% (inactive)
same,growth,HCT-15 colon; 50 µM,68.1% (inactive)
same,growth,HT29 colon; 10 µM,112% (inactive)
same,growth,HT29 colon; 50 µM,24.3% (inactive)
same,growth,SNB-75 CNS; 10 µM,103% (inactive)
same,growth,SNB-75 CNS; 50 µM,38.3% (inactive)
same,growth,U251 CNS; 10 µM,105% (inactive)
same,growth,U251 CNS; 50 µM,82.6% (inactive)
same,growth,PC-3 prostate; 10 µM,101% (inactive)
same,growth,PC-3 prostate; 50 µM,55.4% (inactive)
same,growth,SK-MEL-5 melanoma; 10 µM,98.4% (inactive)
same,growth,SK-MEL-5 melanoma; 50 µM,38.8% (inactive)
same,growth,UACC-62 melanoma; 10 µM,89.8% (inactive)
same,growth,UACC-62 melanoma; 50 µM,29.1% (inactive)
same,growth,SK-MEL-28 melanoma; 10 µM unless noted,99.4% (inactive)
same,growth,SK-MEL-2 melanoma; 10 µM,113% (inactive)
same,growth,SK-MEL-2 melanoma; 50 µM,41.5% (inactive)
same,growth,SN12C renal; 10 µM,102% (inactive)
same,growth,SN12C renal; 50 µM,80.8% (inactive)
same,growth,UO-31 renal; 10 µM,87.3% (inactive)
same,growth,UO-31 renal; 50 µM,72.8% (inactive)
same,growth,TK-10 renal; 10 µM,102% (inactive)
same,growth,TK-10 renal; 50 µM,79.3% (inactive)
same,growth,CAKI-1 renal; 10 µM,85.7% (inactive)
same,growth,CAKI-1 renal; 50 µM,75.1% (inactive)
same,growth,A498 renal; 10 µM unless noted,25.6% [50 µM] (inactive)
same,growth,CCRF-CEM leukemia; 10 µM,112% (inactive)
same,growth,CCRF-CEM leukemia; 50 µM,37.7% (inactive)
same,growth,MOLT-4 leukemia; 10 µM,99.3% (inactive)
same,growth,MOLT-4 leukemia; 50 µM,54.7% (inactive)
CNC(=O)c1cc(Oc2ccc(CC(=O)Nc3cc(C(C)(C)C)nn3C)cc2)ccn1,growth,HCT-15 colon; 1 µM,92.7% (inactive)
same,growth,HCT-15 colon; 10 µM,83.1% (inactive)
same,growth,HCT-15 colon; 30 µM,70.5% (inactive)
same,growth,HT29 colon; 1 µM,90.7% (inactive)
same,growth,HT29 colon; 10 µM,94.1% (inactive)
same,growth,HT29 colon; 30 µM,86.5% (inactive)
same,growth,SNB-75 CNS; 1 µM,51.3% (inactive)
same,growth,SNB-75 CNS; 10 µM,68% (inactive)
same,growth,SNB-75 CNS; 30 µM,77.9% (inactive)
same,growth,U251 CNS; 1 µM,86% (inactive)
same,growth,U251 CNS; 10 µM,84.5% (inactive)
same,growth,U251 CNS; 30 µM,90.3% (inactive)
same,growth,PC-3 prostate; 1 µM,77.9% (inactive)
same,growth,PC-3 prostate; 10 µM,77.1% (inactive)
same,growth,PC-3 prostate; 30 µM,85.5% (inactive)
same,growth,SK-MEL-5 melanoma; 1 µM,22.8% (inactive)
same,growth,SK-MEL-5 melanoma; 10 µM,30.8% (inactive)
same,growth,UACC-62 melanoma; 1 µM,62.2% (inactive)
same,growth,UACC-62 melanoma; 10 µM,42% (inactive)
same,growth,UACC-62 melanoma; 30 µM,56.3% (inactive)
same,growth,LOX IMVI melanoma; 1 µM,76.6% (inactive)
same,growth,LOX IMVI melanoma; 10 µM,48.9% (inactive)
same,growth,LOX IMVI melanoma; 30 µM,56.2% (inactive)
same,growth,SK-MEL-28 melanoma; 1 µM,81.7% (inactive)
same,growth,SK-MEL-28 melanoma; 10 µM,83.8% (inactive)
same,growth,SK-MEL-28 melanoma; 30 µM,89.9% (inactive)
same,growth,SK-MEL-2 melanoma; 1 µM,67.9% (inactive)
same,growth,SK-MEL-2 melanoma; 10 µM,55.6% (inactive)
same,growth,SK-MEL-2 melanoma; 30 µM,78.3% (inactive)
same,growth,SN12C renal; 1 µM,72.8% (inactive)
same,growth,SN12C renal; 10 µM,78.6% (inactive)
same,growth,SN12C renal; 30 µM,87.1% (inactive)
same,growth,TK-10 renal; 1 µM,95.2% (inactive)
same,growth,TK-10 renal; 10 µM,80.4% (inactive)
same,growth,TK-10 renal; 30 µM,103% (inactive)
same,growth,ACHN renal; 1 µM,67.7% (inactive)
same,growth,ACHN renal; 10 µM,67.8% (inactive)
same,growth,ACHN renal; 30 µM,73.4% (inactive)
same,growth,CAKI-1 renal; 1 µM,57.9% (inactive)
same,growth,CAKI-1 renal; 10 µM,61.3% (inactive)
same,growth,CAKI-1 renal; 30 µM,76.5% (inactive)
same,growth,A498 renal; 1 µM,69.3% (inactive)
same,growth,A498 renal; 10 µM,31.2% (inactive)
same,growth,A498 renal; 30 µM,54.8% (inactive)
same,growth,CCRF-CEM leukemia; 1 µM,73.3% (inactive)
same,growth,CCRF-CEM leukemia; 10 µM,66.1% (inactive)
same,growth,CCRF-CEM leukemia; 30 µM,62.9% (inactive)
same,growth,MOLT-4 leukemia; 1 µM,78% (inactive)
same,growth,MOLT-4 leukemia; 10 µM,-64.3% (active)
same,growth,MOLT-4 leukemia; 30 µM,65.6% (inactive)
CN(C)c1ccc(C(=C2C=CC(=[N+](C)C)C=C2)c2ccccc2Cl)cc1,growth,HCT-15 colon; 10 µM unless noted,6.9% (active) and -30.6% (active)
same,growth,HT29 colon; 10 µM unless noted,-38.3% (active) and -24% (active)
same,growth,SNB-75 CNS; 10 µM unless noted,-58.6% (active) and -96.1% (active)
same,growth,SNB-19 CNS,-96.9% (active) and -95.6% (active)
same,growth,U251 CNS; 10 µM unless noted,-58.3% (active) and -97.7% (active)
same,growth,PC-3 prostate; 10 µM unless noted,-19.5% (active)
same,growth,SK-MEL-5 melanoma; 10 µM unless noted,-100% (active) and -96.9% (active)
same,growth,UACC-62 melanoma; 10 µM unless noted,-70.6% (active) and -73.3% (active)
same,growth,LOX IMVI melanoma; 10 µM unless noted,-57.2% (active) and -97.2% (active)
same,growth,SK-MEL-28 melanoma; 10 µM unless noted,-93.7% (active) and -96.8% (active)
same,growth,SK-MEL-2 melanoma; 10 µM unless noted,-57.7% (active) and -52.4% (active)
same,growth,EKVX NSCLC,15.9% (inactive) and -34.1% (active)
same,growth,SN12C renal; 10 µM unless noted,-42% (active) and -50.3% (active)
same,growth,UO-31 renal; 10 µM unless noted,-28.9% (active) and -12.3% (active)
same,growth,TK-10 renal; 10 µM unless noted,-30.6% (active) and -72.4% (active)
same,growth,ACHN renal; 10 µM unless noted,1.56% (active) and -64% (active)
same,growth,CAKI-1 renal; 10 µM unless noted,-16.7% (active)
same,growth,A498 renal; 10 µM unless noted,-64% (active) and -87.1% (active)
same,growth,CCRF-CEM leukemia; 10 µM unless noted,-35.3% (active) and 5.73% (active)
same,growth,MOLT-4 leukemia; 10 µM unless noted,-26.3% (active) and 5.09% (active)
Cc1cc(C)c(N)c(Br)c1,growth,HCT-15 colon; 10 µM unless noted,106% (inactive) and 95.4% (inactive)
same,growth,HT29 colon; 10 µM unless noted,102% (inactive) and 90.4% (inactive)
same,growth,SNB-75 CNS; 10 µM unless noted,83.3% (inactive) and 74.5% (inactive)
same,growth,SNB-19 CNS,107% (inactive) and 94.7% (inactive)
same,growth,U251 CNS; 10 µM unless noted,105% (inactive) and 104% (inactive)
same,growth,PC-3 prostate; 10 µM unless noted,102% (inactive) and 91.9% (inactive)
same,growth,SK-MEL-5 melanoma; 10 µM unless noted,103% (inactive) and 96.3% (inactive)
same,growth,UACC-62 melanoma; 10 µM unless noted,108% (inactive) and 94.5% (inactive)
same,growth,LOX IMVI melanoma; 10 µM unless noted,106% (inactive) and 96.4% (inactive)
same,growth,SK-MEL-28 melanoma; 10 µM unless noted,110% (inactive) and 102% (inactive)
same,growth,SK-MEL-2 melanoma; 10 µM unless noted,96.9% (inactive) and 99.3% (inactive)
same,growth,EKVX NSCLC,110% (inactive) and 97.1% (inactive)
same,growth,SN12C renal; 10 µM unless noted,110% (inactive) and 101% (inactive)
same,growth,UO-31 renal; 10 µM unless noted,92.3% (inactive) and 87.9% (inactive)
same,growth,TK-10 renal; 10 µM unless noted,108% (inactive) and 112% (inactive)
same,growth,ACHN renal; 10 µM unless noted,106% (inactive) and 95.4% (inactive)
same,growth,CAKI-1 renal; 10 µM unless noted,91.4% (inactive) and 74.5% (inactive)
same,growth,A498 renal; 10 µM unless noted,134% (inactive) and 88.8% (inactive)
same,growth,CCRF-CEM leukemia; 10 µM unless noted,97.4% (inactive) and 90.1% (inactive)
same,growth,MOLT-4 leukemia; 10 µM unless noted,106% (inactive) and 111% (inactive)

# Source: PubChem BioAssay (NCI)
